ChEMBL document CHEMBL3988442, “University of Dundee, Small-Polar-MMV Screening Library” (2021)
For some of these results: Measured potencies and affinities stand elsewhere.

Assays:
Parameters in all cases: scale not given: direction of the effect not stated beside the values
[1] = molecular target: Protein translocase subunit SecA (Escherichia coli (strain K12)) (UniProt P10408); assay: Assay to Identify E. coli SecA ATPase Inhibitors; format: functional; details: 30 µM
[2] = molecular target: T1, Ubiquitin-activating enzyme e1, putative (Leishmania donovani (strain BPK282A1)) (UniProt E9BSI1); assay: Leishmania donovani Ubiquitin Activating Enzyme (LdE1); format: functional; details: 30 µM
T1 sequence (whole entry): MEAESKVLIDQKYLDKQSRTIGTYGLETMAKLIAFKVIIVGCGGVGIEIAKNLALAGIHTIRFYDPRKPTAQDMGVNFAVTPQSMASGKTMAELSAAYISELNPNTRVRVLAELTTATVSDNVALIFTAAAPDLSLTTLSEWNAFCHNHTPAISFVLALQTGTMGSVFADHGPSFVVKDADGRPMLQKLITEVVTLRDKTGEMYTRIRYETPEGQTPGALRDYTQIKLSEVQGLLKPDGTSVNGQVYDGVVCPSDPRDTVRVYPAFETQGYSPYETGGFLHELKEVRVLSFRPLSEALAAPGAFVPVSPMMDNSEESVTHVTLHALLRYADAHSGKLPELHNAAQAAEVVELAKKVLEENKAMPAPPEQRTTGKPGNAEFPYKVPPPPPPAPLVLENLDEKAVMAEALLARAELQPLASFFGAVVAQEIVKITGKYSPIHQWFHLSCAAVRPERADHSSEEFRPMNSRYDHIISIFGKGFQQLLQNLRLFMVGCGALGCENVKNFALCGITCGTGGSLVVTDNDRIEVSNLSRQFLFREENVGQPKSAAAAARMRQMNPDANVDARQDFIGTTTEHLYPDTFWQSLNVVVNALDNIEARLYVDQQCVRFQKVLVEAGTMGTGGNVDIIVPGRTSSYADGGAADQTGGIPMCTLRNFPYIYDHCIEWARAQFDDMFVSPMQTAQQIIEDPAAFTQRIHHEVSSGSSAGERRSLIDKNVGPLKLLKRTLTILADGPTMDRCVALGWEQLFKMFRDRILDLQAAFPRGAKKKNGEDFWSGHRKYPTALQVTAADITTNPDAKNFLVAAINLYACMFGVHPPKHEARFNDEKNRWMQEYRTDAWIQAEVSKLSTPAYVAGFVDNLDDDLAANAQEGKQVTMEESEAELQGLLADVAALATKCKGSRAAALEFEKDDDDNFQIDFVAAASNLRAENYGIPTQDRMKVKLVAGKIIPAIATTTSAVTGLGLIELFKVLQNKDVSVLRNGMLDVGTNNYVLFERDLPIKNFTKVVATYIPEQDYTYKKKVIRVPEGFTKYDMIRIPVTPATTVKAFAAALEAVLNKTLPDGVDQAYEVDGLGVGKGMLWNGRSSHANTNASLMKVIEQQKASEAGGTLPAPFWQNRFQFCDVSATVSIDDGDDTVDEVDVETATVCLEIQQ

[3] = molecular target: AMP-activated protein kinase, AMPK (Homo sapiens) (UniProt P54646+O43741+P54619+Q9UGJ0+Q9Y478+Q13131+Q9UGI9); assay: AMP-dependent Kinase enzyme assay. An in vitro enzyme assay that detects ADP turnover that is directly proportional to AMPK activity. This uses naive AMPK that is activated during the assay with MK-8722; format: functional; details: 30 µM
[4] = molecular target: Sialic acid-binding Ig-like lectin 9 (Homo sapiens) (UniProt Q9Y336); assay: Hs-Siglec9 ALPHAscreen SOP 20170721; details: 10 µM
Sequence of Sialic acid-binding Ig-like lectin 9 (Homo sapiens) (Q9Y336 whole entry): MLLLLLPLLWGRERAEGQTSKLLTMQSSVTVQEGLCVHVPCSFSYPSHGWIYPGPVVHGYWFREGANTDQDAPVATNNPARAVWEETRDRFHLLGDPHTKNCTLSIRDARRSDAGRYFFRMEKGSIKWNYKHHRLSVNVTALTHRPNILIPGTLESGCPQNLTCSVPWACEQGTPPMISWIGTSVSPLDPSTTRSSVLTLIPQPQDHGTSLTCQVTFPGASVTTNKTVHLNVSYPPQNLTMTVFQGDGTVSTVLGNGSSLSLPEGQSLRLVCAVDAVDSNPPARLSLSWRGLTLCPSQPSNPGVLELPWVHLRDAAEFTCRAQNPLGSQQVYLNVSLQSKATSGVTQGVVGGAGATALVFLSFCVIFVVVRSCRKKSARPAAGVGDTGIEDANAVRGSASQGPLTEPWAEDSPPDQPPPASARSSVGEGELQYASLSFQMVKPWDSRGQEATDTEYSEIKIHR

Trypanosoma cruzi = assay: Trypanosoma cruzi phosphomannomutase and mannose-1-phosphate guanylyltransferase assay; format: functional; details: 10 µM
[5] = molecular target: T2, Arginase-2, mitochondrial (Homo sapiens) (UniProt P78540); assay: in vitro enzyme assay to detect the production of urea directly proportional to the activity of Arginase II; format: functional; details: 33.3 µM; note: in the data most compounds retested in dose-response had high values
T2 sequence (whole entry): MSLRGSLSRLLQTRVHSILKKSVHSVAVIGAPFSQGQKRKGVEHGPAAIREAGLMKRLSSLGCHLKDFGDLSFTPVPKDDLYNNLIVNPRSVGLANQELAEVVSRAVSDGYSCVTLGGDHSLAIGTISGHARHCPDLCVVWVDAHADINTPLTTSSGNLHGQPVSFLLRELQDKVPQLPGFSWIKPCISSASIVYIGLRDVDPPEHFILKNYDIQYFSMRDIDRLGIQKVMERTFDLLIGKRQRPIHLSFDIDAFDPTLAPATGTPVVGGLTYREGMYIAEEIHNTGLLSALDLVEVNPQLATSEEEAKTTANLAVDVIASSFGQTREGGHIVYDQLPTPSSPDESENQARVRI

[6] = molecular target: T3, Proteasome subunit beta (Trypanosoma cruzi) (UniProt O96673); assay: Trypanosoma cruzi proteasome chymotrypsin-like activity (TcProtChymo) assay.; note: in the data most compounds retested in dose-response had high values; format: functional; details: 9.37 µM
T3 sequence (whole entry): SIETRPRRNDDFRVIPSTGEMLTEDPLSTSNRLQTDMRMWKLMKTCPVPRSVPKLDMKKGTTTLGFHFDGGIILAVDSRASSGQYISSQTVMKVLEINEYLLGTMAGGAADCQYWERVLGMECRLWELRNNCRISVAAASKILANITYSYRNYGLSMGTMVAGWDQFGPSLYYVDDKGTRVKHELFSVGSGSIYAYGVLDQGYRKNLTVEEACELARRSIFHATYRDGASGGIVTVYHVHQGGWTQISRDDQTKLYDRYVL

Homo sapiens = species on record: Homo sapiens; assay: To identify inhibition of the IFN signalling (Jak-Stat) pathway via expression of an eGFP reporter gene under the control of an IFN-stimulated response element (ISRE) containing MxA promoter.; format: functional; details: 30 µM
[7] = molecular target: T4, Tyrosyl-tRNA synthetase, putative (Trypanosoma cruzi (strain CL Brener)) (UniProt Q4DSP6); assay: Trypanosoma cruzi tyrosyl tRNA synthetase (TcYRS) _High Tyrosine SOP; format: functional; details: 30 µM; note: in the data most compounds retested in dose-response had high values
T4 sequence (whole entry): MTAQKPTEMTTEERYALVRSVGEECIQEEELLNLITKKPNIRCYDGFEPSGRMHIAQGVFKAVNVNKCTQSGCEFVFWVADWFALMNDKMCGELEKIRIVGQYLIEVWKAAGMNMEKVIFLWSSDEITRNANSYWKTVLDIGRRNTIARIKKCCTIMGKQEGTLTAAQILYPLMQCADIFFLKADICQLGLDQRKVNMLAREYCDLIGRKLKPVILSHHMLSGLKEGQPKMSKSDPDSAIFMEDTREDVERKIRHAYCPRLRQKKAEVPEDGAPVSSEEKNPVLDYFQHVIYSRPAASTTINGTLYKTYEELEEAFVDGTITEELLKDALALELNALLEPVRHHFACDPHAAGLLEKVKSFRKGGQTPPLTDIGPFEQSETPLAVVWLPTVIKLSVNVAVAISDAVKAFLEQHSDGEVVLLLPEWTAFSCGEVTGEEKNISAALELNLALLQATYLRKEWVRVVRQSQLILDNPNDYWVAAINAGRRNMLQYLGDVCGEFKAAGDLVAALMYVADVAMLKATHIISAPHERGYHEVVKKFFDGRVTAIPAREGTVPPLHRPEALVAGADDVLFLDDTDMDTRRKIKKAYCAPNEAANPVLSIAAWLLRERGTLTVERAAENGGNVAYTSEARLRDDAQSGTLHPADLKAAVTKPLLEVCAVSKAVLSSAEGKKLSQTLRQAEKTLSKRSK

[8] = molecular target: T4, Tyrosyl-tRNA synthetase, putative (Trypanosoma cruzi (strain CL Brener)); assay: Trypanosoma cruzi tyrosyl tRNA synthetase (TcYRS) SOP; format: functional; details: 30 µM
[9] = molecular target: Chromo domain-containing protein 1 (Saccharomyces cerevisiae (strain ATCC 204508 / S288c) (Baker's yeast)) (UniProt P32657); assay: ScCHD-1 Enzyme Inhibition Assay; format: functional; details: 30 µM; note: in the data most compounds retested in dose-response had high values
Sequence of Chromo domain-containing protein 1 (Saccharomyces cerevisiae (strain ATCC 204508 / S288c) (Baker's yeast)) (P32657 whole entry, the tested form may be a part): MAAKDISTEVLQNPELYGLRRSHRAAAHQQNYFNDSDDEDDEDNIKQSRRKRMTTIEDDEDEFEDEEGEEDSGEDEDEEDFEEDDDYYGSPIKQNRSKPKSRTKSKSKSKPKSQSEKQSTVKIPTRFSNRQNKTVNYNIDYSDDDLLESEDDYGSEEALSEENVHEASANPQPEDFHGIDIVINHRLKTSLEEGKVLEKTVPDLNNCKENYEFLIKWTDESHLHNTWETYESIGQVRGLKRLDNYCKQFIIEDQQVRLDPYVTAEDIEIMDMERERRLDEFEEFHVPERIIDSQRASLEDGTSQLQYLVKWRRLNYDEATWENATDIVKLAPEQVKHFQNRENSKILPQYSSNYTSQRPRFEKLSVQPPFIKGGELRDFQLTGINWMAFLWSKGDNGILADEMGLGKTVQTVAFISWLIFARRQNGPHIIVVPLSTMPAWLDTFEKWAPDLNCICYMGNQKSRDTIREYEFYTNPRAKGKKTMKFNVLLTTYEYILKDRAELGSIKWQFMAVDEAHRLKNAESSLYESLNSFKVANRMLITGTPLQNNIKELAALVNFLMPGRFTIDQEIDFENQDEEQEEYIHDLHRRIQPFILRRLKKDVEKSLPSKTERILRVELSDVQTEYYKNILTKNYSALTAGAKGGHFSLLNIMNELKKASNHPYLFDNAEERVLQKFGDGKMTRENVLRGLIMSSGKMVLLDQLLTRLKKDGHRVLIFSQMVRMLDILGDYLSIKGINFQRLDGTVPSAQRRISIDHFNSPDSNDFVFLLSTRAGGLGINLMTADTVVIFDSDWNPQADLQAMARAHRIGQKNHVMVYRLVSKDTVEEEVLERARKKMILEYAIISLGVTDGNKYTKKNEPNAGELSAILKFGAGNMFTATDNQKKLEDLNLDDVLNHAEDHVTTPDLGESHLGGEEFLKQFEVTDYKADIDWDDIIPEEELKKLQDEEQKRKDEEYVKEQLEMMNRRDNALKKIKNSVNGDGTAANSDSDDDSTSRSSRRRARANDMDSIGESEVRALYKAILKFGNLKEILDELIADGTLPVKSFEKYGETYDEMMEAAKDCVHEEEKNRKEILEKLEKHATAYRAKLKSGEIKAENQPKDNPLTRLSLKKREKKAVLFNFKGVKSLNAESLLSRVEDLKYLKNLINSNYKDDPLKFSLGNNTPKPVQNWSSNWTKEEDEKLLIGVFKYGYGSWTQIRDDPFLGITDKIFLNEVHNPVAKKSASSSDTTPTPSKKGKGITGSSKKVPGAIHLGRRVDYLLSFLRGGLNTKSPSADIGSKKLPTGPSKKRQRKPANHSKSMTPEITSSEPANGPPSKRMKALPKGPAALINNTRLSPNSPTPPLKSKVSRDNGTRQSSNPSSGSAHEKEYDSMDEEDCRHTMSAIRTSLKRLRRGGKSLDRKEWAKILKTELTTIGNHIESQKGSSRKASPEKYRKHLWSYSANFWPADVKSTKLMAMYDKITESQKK

Sequence of Protein translocase subunit SecA (Escherichia coli (strain K12)) (P10408 whole entry): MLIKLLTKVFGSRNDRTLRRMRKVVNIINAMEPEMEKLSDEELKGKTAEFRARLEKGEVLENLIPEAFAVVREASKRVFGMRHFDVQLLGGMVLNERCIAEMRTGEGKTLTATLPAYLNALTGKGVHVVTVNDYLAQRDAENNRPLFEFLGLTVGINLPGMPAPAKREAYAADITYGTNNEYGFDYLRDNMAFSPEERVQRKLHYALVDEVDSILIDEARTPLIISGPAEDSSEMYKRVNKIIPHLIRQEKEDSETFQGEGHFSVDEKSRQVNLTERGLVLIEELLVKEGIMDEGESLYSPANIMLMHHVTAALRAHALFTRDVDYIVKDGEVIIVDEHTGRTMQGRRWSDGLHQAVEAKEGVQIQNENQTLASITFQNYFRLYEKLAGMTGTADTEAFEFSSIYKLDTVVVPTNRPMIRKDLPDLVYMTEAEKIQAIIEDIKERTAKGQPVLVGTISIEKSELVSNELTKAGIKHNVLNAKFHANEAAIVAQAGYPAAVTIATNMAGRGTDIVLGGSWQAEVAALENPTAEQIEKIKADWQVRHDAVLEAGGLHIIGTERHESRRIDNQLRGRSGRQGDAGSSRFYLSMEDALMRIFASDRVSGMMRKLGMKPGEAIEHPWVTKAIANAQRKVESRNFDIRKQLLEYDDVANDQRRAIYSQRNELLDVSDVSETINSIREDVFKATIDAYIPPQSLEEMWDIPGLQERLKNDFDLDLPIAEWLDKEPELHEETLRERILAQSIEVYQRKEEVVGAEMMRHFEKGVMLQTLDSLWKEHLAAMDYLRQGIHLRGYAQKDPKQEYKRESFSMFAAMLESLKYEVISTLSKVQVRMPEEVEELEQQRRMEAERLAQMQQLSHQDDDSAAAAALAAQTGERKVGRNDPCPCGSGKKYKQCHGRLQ

Row | Structure (SMILES) | Percent Effect [1] | Percent Effect [2] | Percent Effect [3] | Percent Effect [4] | Percent Effect (Trypanosoma cruzi) | Percent Effect [5] | Percent Effect [6] | Percent Effect (Homo sapiens) | Percent Effect [7] | Percent Effect [8] | Percent Effect [9]
1 | CC(C)(C)c1nc(CN(Cc2cccs2)C2CCS(=O)(=O)C2)no1 (stereo not given) | -1.36% | 21.1% | -5.34% | -2% | 4.76% | 1.44% | 5.67% | 26.2% | 6.4% | 25.9% | -8.43%
2 | COc1ccc(NC(=O)c2ccc(-n3ncc(C#N)c3N)cc2)cn1 | -3.59% | 10.1% | 0.744% | 15.3% | -3.68% | -4.94% | 0.901% | 8.55% | 4.43% | 8.86% | -4.68%
3 | Cc1cccc(-c2ccc3nc(C4CCN(CC5CC5)CC4)nn3c2)c1 | -0.334% | 5.48% | -2.67% | 13.9% | 3.77% | -0.399% | 10.2% | 8.44% | 3.12% | 8.64% | -2.92%
4 | Cc1cc(C(N)=O)ccc1NC(=O)c1nc(N2CCCC2)ncc1Cl | 0.24% | 0% | -4.73% | -1.27% | -8.4% | 6.67% | 11.1% | 1.42% | 5.94% | 3.66% | 2.96%
5 | CC(C)c1nn(C)c(N(C)C)c1CNCCC(=O)N(C)C | -2.63% | 0% | -11.4% | -2.27% | 2.15% | 0.719% | 5.16% | -16.3% | -0.493% | 3.7% | 0.33%
6 | C1CCCN(c2nc(C3CC3)ns2)CC1 | -7.97% | -5.48% | -19.9% | 6.34% | -4.31% | -2.27% | 12.2% | 30.1% | -4.3% | -10% | -3.08%
7 | CCS(=O)(=O)N1CCc2c(cccc2NC(=O)NCCOC)C1 | -5.83% | 5.26% | 6.05% | 2.98% | -0.0974% | -2.37% | 7.77% | 8.27% | 4.25% | 13% | -5.11%
8 | O=C1CCCCN1Cc1cccc(NC(=O)N2CCSCC2)c1 | -4.11% | 9.72% | -6.98% | 26% | 2.43% | 8.83% | 12.1% | 8.32% | 6.32% | 12.8% | -6.96%
9 | CCC(=O)N1CCc2nc3cc(OC)c(OC)cc3c(=O)n2CC1 | -8.64% | 9.46% | -6.48% | 12.5% | 5.34% | -1.62% | 8.58% | 6.53% | 2.15% | 11.7% | -28.2%
10 | O=C(c1ccc[nH]1)N1C[C@H]2CC[C@@H]1CN(c1ncccn1)C2 | -5.19% | 5.2% | 7.19% | 11.1% | 2.26% | -9.65% | 6.49% | -14.3% | 6.45% | 13.6% | -0.0272%
11 | Cc1cnn(CC2CCCCN2C(=O)c2cc(C(N)=O)cs2)c1 (stereo not given) | -8.81% | 1.27% | 1.77% | -2.33% | 0.308% | -2.37% | 8.4% | 17.1% | -1.04% | -5.06% | -0.902%
12 | CCCc1nc(C)c(C(=O)NS(=O)(=O)c2ccc(C#N)cc2)s1 | -4.98% | 10.8% | -2.15% | 25.9% | 6.18% | 0.476% | 9.14% | 2.07% | 0.529% | 9.76% | -9.01%
13 | CN(C)C(=O)CCCNC(=O)C(c1cccc(F)c1)N(C)C (stereo not given) | 0.633% | 13.5% | -10.5% | 5.14% | 5.41% | -1.43% | 11.7% | 24.9% | 10.1% | 12.2% | -1.94%
14 | O=C(COC(=O)Cc1cccs1)NCc1cccc(NC(=O)C2CC2)c1 | -4.92% | 21.1% | 1.38% | -10.9% | -3.27% | -1.08% | 3.47% | 4.04% | 5.42% | 16.1% | -4.73%
15 | O=C(NCCn1ccnc1)NCC(c1ccco1)N1CCCCC1 (stereo not given) | -3.12% | 2.6% | 4.65% | 2.57% | -4.41% | 1.9% | 3.64% | 13.9% | 2.86% | 2.35% | -18.2%
16 | Cc1cccn2c(=O)cc(OC(=O)c3ccccc3)nc12 | 1.09% | 0% | 45.4% | -1.9% | -4.97% | -14.2% | 5.27% | -1.07% | 0% | 0% | -3.23%
17 | CC(=O)NCc1ccc(C(=O)N2CCCCC2Cn2cccn2)o1 (stereo not given) | -1.39% | 27% | -1.91% | -5% | 4.18% | -5.36% | 14.4% | 17.1% | 1.98% | 18.3% | -6.26%
18 | O=C(c1ccc[nH]1)N1CCC2(CC1)C(=O)Nc1ccccc12 | -3.56% | 16.2% | -2.52% | 18% | 6.35% | 4.22% | 10.7% | -3.84% | 5.38% | 23.5% | -5.84%
19 | CC(C)(C)OC(=O)CNC(=O)CCc1nnc(-c2ccsc2)o1 | -5.71% | 5.2% | 2.21% | 5.6% | -0.688% | 24.8% | 16.1% | 6.67% | 3.23% | 3.7% | -0.78%
20 | Cc1ccc(C(=O)Nc2cn[nH]c2)cn1 | 0.472% | 13.2% | 9.28% | 0.161% | -1.13% | -3.45% | 8.69% | 6.9% | 1.47% | 19.5% | -10.8%
